This assay deals with Plasmodium falciparum NF54 stage V gametocytes. The experiment in a line: viability index relative to DMSO control (fraction); higher = less gametocyte killing. Conditions: 2.5 µM, incubation time: 72 h. The essentials: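 P. falciparum NF54 stage V gametocytes in serum-free screening medium (0.75% gametocytemia, 1.25% hematocrit, 10 µl) were incubated with compound at 2.5 µM in 1,536-well plates for 72 hr at 37°C under low oxygen. Then 3 µl of 2.5 µM MitoTracker Red CMXRos plus 0.13% saponin was added for one to two hours. One field per well was imaged, 20–70 µm2 red particles were counted, and the viability index was the count divided by the plate mean of DMSO wells.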

The mark [1] stands for this setting: library set: Broad Institute DOS.

± gives the uncertainty stated by the source. Whole data set: some 9,900 compounds, median “viability index relative to DMSO control” near 1, cut for the lowest 2% near 0.85. This is one part of a sample in which the lowest values are shown more often than they occur.

The compound `COc1ccc2c3c([nH]c2c1)[C@@H](CO)N(C[C@]31CN(C1)C(=O)Cc1cccnc1)S(C)(=O)=O` showed a viability index under setting [1] of 1.06 ± 0.048.

As for `C[C@H]1CCCCO[C@H](CN(C)C(=O)Nc2ccc(C(F)(F)F)cc2)[C@@H](C)CN([C@@H](C)CO)C(=O)c2cc(NS(=O)(=O)c3cn(C)cn3)ccc2O1`, under setting [1], the viability index amounted to 1.01 ± 0.013.

In the case of `COc1ccc2c3c([nH]c2c1)[C@@H](CO)N(C[C@]31CCN(C)CC1)S(=O)(=O)c1ccccc1`, the viability index under setting [1] is 1.04 ± 0.032.

`C[C@H]1CN([C@@H](C)CO)C(=O)c2c(c3ccccc3n2C)-c2ccccc2CO[C@@H]1CN(C)C(=O)[C@@H](Cc1ccccc1)N(C)C`: the viability index under setting [1] turned out to be 1.07 ± 0.11.

Compound `Cc1noc(C)c1S(=O)(=O)Nc1ccc2c(c1)C(=O)N([C@H](C)CO)C[C@@H](C)[C@H](CN(C)Cc1ccc(C(=O)O)cc1)OCCCC[C@@H](C)O2` showed a viability index under setting [1] of 1.07 ± 0.12.

Under setting [1], `O=S(=O)(c1ccccc1)N1CCCCN2[C@@H](CO)[C@@H](c3ccc(C#CC4CCCC4)cc3)[C@@H]2C1` came in with a viability index of 0.8429 ± 0.006.

Consider `N#C[C@H]1[C@H](c2ccccc2C2=CCCCC2)[C@@H](CO)N1S(=O)(=O)c1ccccc1`, for which the viability index under setting [1] came out at 0.757 ± 0.1.

As to `COc1ccc2c3c([C@H](CO)NC[C@]33CN(Cc4ccc(F)cc4)C3)n(C)c2c1`, the viability index under setting [1] was determined as 0.841 ± 0.014.

For the compound `COc1cccc(S(=O)(=O)N2CCCCN3[C@H](CO)[C@H](c4ccc(C#CCC(C)C)cc4)[C@@H]3C2)c1`, under setting [1], the viability index worked out at 1 ± 0.078.

Regarding `O=C(C[C@H]1CC[C@@H](NC(=O)C2CC2)[C@H](CO)O1)Nc1ccccc1`, the viability index under setting [1] stood at 0.839 ± 0.19.

Regarding `O=C(C[C@H]1CC[C@H]2[C@@H](COC[C@@H](O)CN2Cc2ccc(C(F)(F)F)cc2)O1)N1CCc2ccccc2C1`, under setting [1], the viability index amounted to 0.968 ± 0.024.

In turn, `Cc1noc(C)c1NC(=O)N[C@H]1C=C[C@H](CC(=O)Nc2ccc(-c3ccccc3)cc2)O[C@H]1CO` yielded a viability index under setting [1] of 1.0744 ± 0.00039.

Under setting [1], `CN1C[C@@H](O)COC[C@H]2O[C@H](CC(=O)NC3CCCC3)CC[C@@H]21` came in with a viability index of 1.05 ± 0.064.

Compound `COc1cccc(S(=O)(=O)N2CCCCN3[C@H](C2)[C@H](c2ccc(C#CCC(C)C)cc2)[C@@H]3CO)c1` showed a viability index under setting [1] of 0.9833 ± 0.0041.

Take `COc1cccc(S(=O)(=O)N(C)C[C@H]2OCc3ccccc3-c3c(n(C)c4ccccc34)C(=O)N([C@H](C)CO)C[C@H]2C)c1`: the viability index under setting [1] was found to be 0.952 ± 0.034.

As for `C[C@@H]1CN([C@@H](C)CO)C(=O)Cc2cc(NC(=O)CCC(F)(F)F)ccc2O[C@@H]1CN(C)CC1CC1`, under setting [1], the viability index was 1.04 ± 0.075.

For `COc1ccc2c3c([C@@H](CO)N(C[C@]33CCN(CC3)S(C)(=O)=O)C(=O)CN(C)C)n(C)c2c1`, the viability index under setting [1] was 0.956 ± 0.029.

Under setting [1], `CC(C)(C)S(=O)N1Cc2cc(C(=O)O)nc(-c3cccc(-c4cc5ccccc5o4)c3)c2[C@@H]1CCO` (some centres undefined) gave a viability index of 1.03 ± 0.023.

The compound `O=S(=O)(c1ccc(F)cc1)N1C[C@@H]2N[C@H](C1)[C@H]2c1ccc(/C=C/c2ccccc2)cc1` registered a viability index under setting [1] of 1.04 ± 0.055.

`N#C[C@H]1[C@H](c2ccc(-c3cncnc3)cc2)[C@@H](CO)N1C(=O)Cc1ccccc1` registered a viability index under setting [1] of 1.06 ± 0.1.

For `C[C@@H]1CN([C@@H](C)CO)C(=O)c2cccc(NC(=O)Nc3ccccc3)c2O[C@@H]1CN(C)C(=O)Nc1ccc(F)cc1`, the viability index (library set: Broad Institute Blood Stage) turned out to be 0.727 ± 0.041.

`N#Cc1cccc(-c2ccc3c(c2)[C@@H]2[C@@H](CCN2S(=O)(=O)c2ccc(F)cc2)[C@@H](CO)N3)c1`: under setting [1], the viability index was 0.855 ± 0.011.

On to `COCC(=O)Nc1ccc2c(c1)C(=O)N(C)[C@H]1CC[C@@H](CC(=O)NC3Cc4ccccc4C3)O[C@@H]1CO2`, for which, under setting [1], the viability index came to 1.16 ± 0.13.

Under setting [1], `O=C1CNC[C@@H]2[C@H](c3ccc(C#CC4CCCCC4)cc3)[C@@H](CO)N12` displayed a viability index of 1.06 ± 0.067.

In turn, `O=C(C[C@H]1CC[C@H]2NC[C@@H](O)COC[C@@H]2O1)Nc1ccc(-c2ccccc2)cc1` yielded a viability index under setting [1] of 0.997 ± 0.036.

On to `CCCC(=O)N1C[C@@]2(C1)CN([C@H](CO)c1[nH]c3cc(OC)ccc3c21)S(=O)(=O)c1ccc(C)cc1`, for which the viability index under setting [1] amounted to 0.946 ± 0.074.

In turn, `Cc1ccc(S(=O)(=O)N(C)C[C@@H]2Oc3cc(C#CC4CCCC4)ccc3S(=O)(=O)N([C@H](C)CO)C[C@@H]2C)cc1` yielded a viability index under setting [1] of 0.943 ± 0.17.

`COc1cccc(S(=O)(=O)N[C@H]2CC[C@@H](CC(=O)NC3Cc4ccccc4C3)O[C@@H]2CO)c1` came in with a viability index under setting [1] of 0.999 ± 0.044.

Take `CC(C)C#Cc1ccc([C@H]2[C@@H](CO)N3C(=O)CN(C(=O)Cc4ccccc4)C[C@H]23)cc1`: under setting [1], the viability index stood at 0.848 ± 0.025.

On to `COc1cccc(S(=O)(=O)N2CCCCN3[C@@H](CO)[C@@H](c4ccc(C#CCC(C)C)cc4)[C@@H]3C2)c1`, for which the viability index under setting [1] turned out to be 0.393 ± 0.021.

Under setting [1], `COc1cccc(C#Cc2ccc([C@H]3[C@@H](CO)N(C(=O)c4ccccn4)[C@H]3C#N)cc2)c1` had a viability index of 0.8087 ± 0.0043.

The compound `N#Cc1ccc(-c2ccc([C@H]3[C@@H](CO)N4C(=O)CNC[C@@H]34)cc2)cc1` showed a viability index under setting [1] of 0.965 ± 0.1.

Under setting [1], `N#C[C@H]1[C@@H](c2ccccc2-c2ccccc2F)[C@@H](CO)N1C(=O)c1cccc(F)c1` had a viability index of 1.16 ± 0.25.

The compound `CC(C)C#Cc1ccc([C@@H]2[C@H]3CN(C(=O)Cc4ccccc4)CC(=O)N3[C@H]2CO)cc1` showed a viability index under setting [1] of 0.864 ± 0.047.

On to `O=S(=O)(c1ccccc1)N1CCCCN2[C@H](C1)[C@@H](c1ccc(C#CC3CCCC3)cc1)[C@@H]2CO`, for which, under setting [1], the viability index turned out to be 0.907 ± 0.07.

The compound `O=C(Nc1cc(F)ccc1F)N1CCCCN2[C@H](CO)[C@H](c3ccc(C4=CCCCC4)cc3)[C@H]2C1` showed a viability index under setting [1] of 0.686 ± 0.018.

With `COc1ccc2c(c1)n(C)c1[C@H](CO)N(C[C@]3(CCN(C)CC3)c21)C(=O)c1ccc(F)cc1`, the viability index under setting [1] worked out at 1.05 ± 0.018.

Compound `COc1ccc(-c2ccccc2[C@@H]2[C@@H](CO)N(C(=O)C3CCC3)[C@H]2C#N)cc1` registered a viability index under setting [1] of 1.17 ± 0.15.

Under setting [1], `COc1ccc2c3c([C@@H](CO)N(C[C@]33CN(C3)C(=O)Nc3cccc(F)c3)C(=O)C3CCOCC3)n(C)c2c1` registered a viability index of 1.06 ± 0.05.

Under setting [1], `O=C(c1cnccn1)N1C[C@@H]2N[C@H](C1)[C@@H]2c1ccc(/C=C/c2ccccc2)cc1` had a viability index of 1.05 ± 0.026.

For the compound `CN1CCN(C(=O)C[C@H]2CC[C@@H]3[C@H](COC[C@@H](O)CN3C(=O)Nc3ccc4c(c3)OCO4)O2)CC1`, the viability index under setting [1] is 1.05 ± 0.017.

Take `COc1ccccc1C#Cc1ccc([C@H]2[C@@H](C#N)N(C(=O)C3CCC3)[C@@H]2CO)cc1`: the viability index under setting [1] was determined as 1.05 ± 0.038.

For the compound `C[C@H](CO)N1C[C@H](C)[C@@H](CN(C)C)OCc2ccccc2-c2c(n(C)c3ccccc23)C1=O`, under setting [1], the viability index is 1.04 ± 0.08.

`O=C(c1ccc2c(c1)OCO2)N1C[C@@H]2N[C@H](C1)[C@@H]2c1ccc(/C=C/c2ccccc2)cc1` showed a viability index under setting [1] of 0.731 ± 0.086.

`C[C@H]1CN([C@@H](C)CO)C(=O)Cc2cc(N(C)C)ccc2O[C@@H]1CN(C)C(=O)NC1CCCCC1` yielded a viability index under setting [1] of 0.883 ± 0.058.

For the origin of these results see the supplement of paper PMC4723716.
